# Source: PubChem BioAssay
# Unmarked numbers belong to inactive results. Activity calls are given as the source filed them. Cut-off read from the data, not from the text of the source, unless noted: active = inhibition above about 25%; inactive = the rest.
# Columns and labels:
# [1] = molecular target: Nuclear receptor coactivator 3 (Homo sapiens) (UniProt Q9Y6Q9); assay: SRC3 coactivator transcriptional activity inhibitors, confirmation, cell-based, luminescence, quadruplicate (AID 588792;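 active = mean inhibition over 43.08%, the solvent-only control mean plus 3 SD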;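 note: 0% = DMSO treated cells and 100% = gossypol at 36 µM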); details: HEK293 GAL4-SRC3 luciferase reporter, at 3.6 µM, hits give high values
# Nuclear receptor coactivator 3 (Homo sapiens), sequence (Q9Y6Q9 whole entry, looked up, the tested form may be a part): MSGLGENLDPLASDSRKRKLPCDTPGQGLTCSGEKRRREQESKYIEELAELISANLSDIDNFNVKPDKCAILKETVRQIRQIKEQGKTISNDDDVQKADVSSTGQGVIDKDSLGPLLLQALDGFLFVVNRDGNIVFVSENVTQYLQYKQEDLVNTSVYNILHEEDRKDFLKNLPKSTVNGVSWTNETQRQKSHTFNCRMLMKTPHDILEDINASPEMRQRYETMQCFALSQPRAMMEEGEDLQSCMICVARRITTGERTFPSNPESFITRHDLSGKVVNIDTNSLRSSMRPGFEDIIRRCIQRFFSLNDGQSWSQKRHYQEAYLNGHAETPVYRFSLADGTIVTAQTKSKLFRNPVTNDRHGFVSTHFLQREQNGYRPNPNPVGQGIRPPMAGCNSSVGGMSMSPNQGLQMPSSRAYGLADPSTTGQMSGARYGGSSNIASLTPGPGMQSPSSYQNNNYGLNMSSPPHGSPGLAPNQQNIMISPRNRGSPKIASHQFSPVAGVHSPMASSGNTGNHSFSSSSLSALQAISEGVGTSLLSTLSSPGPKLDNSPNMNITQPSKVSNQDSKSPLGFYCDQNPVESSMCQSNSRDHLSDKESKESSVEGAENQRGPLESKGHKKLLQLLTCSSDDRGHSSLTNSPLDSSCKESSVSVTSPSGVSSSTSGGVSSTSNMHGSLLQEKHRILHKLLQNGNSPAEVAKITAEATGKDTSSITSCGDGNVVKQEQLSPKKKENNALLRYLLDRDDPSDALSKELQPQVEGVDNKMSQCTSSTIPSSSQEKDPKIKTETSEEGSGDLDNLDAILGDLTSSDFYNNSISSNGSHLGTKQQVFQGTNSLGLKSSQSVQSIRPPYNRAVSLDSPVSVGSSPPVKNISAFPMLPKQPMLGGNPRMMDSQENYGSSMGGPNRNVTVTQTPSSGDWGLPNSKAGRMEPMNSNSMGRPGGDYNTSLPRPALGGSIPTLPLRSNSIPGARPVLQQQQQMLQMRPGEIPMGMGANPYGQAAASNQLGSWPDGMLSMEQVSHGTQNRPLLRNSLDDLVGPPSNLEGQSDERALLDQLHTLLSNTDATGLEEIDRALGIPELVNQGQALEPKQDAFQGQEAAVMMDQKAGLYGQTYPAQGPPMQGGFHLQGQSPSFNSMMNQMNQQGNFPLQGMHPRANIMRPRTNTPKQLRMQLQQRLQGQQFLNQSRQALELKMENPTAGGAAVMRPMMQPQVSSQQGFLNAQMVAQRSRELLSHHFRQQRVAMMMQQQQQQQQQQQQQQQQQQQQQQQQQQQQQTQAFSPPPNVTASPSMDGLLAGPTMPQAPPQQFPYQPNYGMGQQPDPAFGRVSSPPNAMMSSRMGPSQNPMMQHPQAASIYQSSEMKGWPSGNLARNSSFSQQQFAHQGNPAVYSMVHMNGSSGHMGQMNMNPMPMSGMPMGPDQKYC
# [2] = test system: transactivating tegument protein VP16 (Human herpesvirus 1), Gal4-VP16 luciferase reporter; assay: VP16 transactivation inhibitors, counter-screen for SRC3 inhibitor project, cell-based, luminescence, high throughput (AID 588794; in the data active = inhibition above about 30%); details: mammalian cells, VP16-driven luciferase reporter luminescence; at 3.6 µM; hits give high values
# [3] = test system: transactivating tegument protein VP16 (Human herpesvirus 1); assay: VP16 transactivation reporter inhibitors, counter-screen for SRC2 inhibitor project, cell-based, luminescence, single concentration (AID 652007; in the data active = inhibition above about 36%); details: cell-based VP16 transactivation luciferase reporter, at 8.9 µM, hits give high values
# [4] = molecular target: Nuclear receptor coactivator 2 (Homo sapiens) (UniProt Q15596); assay: SRC2 coactivator transcriptional activity inhibitors, confirmation, cell-based, luminescence, HEK293, triplicate (AID 652008;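 active = mean inhibition above 46.5%, the solvent-only control mean plus 3 SD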;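 note: 0% = DMSO-treated cells and 100% = Gossypol at 36 µM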); details: HEK293 GAL4-SRC2 luciferase reporter, at 8.9 µM, hits give high values
# Nuclear receptor coactivator 2 (Homo sapiens), sequence (Q15596 whole entry, looked up, the tested form may be a part): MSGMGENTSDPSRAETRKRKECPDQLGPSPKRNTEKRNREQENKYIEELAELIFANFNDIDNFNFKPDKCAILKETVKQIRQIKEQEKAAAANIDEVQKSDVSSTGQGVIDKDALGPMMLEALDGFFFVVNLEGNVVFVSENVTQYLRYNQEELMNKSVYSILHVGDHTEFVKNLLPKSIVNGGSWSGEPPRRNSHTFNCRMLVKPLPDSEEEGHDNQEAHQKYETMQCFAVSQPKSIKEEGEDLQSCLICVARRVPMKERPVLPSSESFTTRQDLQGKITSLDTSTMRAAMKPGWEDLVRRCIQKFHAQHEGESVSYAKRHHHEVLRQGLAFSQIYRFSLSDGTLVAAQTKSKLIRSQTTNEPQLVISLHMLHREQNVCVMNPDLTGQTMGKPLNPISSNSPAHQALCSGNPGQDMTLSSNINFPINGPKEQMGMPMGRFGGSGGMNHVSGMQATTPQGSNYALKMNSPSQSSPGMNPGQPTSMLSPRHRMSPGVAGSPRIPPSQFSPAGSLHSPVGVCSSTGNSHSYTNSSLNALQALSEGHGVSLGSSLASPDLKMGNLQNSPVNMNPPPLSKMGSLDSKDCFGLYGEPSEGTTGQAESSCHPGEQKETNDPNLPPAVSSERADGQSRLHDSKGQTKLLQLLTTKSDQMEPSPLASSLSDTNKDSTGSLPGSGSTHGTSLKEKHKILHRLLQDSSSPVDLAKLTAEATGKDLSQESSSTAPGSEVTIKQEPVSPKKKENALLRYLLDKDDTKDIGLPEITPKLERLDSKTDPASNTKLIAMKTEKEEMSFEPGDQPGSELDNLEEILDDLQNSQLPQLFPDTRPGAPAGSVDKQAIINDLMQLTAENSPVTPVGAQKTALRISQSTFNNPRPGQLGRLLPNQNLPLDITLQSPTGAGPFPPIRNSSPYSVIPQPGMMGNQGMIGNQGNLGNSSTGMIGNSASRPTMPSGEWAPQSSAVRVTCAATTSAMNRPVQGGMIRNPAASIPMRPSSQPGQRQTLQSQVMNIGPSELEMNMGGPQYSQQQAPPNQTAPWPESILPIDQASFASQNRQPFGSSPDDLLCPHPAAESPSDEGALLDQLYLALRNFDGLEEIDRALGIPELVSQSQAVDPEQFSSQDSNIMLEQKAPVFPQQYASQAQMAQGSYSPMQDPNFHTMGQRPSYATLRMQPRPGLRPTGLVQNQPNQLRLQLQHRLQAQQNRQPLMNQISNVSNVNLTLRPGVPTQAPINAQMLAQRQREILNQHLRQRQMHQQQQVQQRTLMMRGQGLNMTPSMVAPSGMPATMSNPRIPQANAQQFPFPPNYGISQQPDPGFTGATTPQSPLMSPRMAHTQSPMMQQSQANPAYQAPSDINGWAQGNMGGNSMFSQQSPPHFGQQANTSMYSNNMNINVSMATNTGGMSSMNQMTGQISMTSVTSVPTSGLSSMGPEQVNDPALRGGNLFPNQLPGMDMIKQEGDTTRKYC
# [5] = molecular target: Nuclear receptor coactivator 1 (Homo sapiens) (UniProt Q15788); assay: SRC1 coactivator transcriptional activity inhibitors, confirmation, cell-based, luminescence, quadruplicate (AID 588820;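 active = mean inhibition above 46.68%, the untreated control wells mean plus 3 SD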;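 note: 0% = DMSO wells and 100% = gossypol 36 µM treated wells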); details: HEK293 GAL4-SRC1 luciferase reporter, at 3.6 µM, hits give high values
# Nuclear receptor coactivator 1 (Homo sapiens), sequence (Q15788 whole entry, looked up, the tested form may be a part): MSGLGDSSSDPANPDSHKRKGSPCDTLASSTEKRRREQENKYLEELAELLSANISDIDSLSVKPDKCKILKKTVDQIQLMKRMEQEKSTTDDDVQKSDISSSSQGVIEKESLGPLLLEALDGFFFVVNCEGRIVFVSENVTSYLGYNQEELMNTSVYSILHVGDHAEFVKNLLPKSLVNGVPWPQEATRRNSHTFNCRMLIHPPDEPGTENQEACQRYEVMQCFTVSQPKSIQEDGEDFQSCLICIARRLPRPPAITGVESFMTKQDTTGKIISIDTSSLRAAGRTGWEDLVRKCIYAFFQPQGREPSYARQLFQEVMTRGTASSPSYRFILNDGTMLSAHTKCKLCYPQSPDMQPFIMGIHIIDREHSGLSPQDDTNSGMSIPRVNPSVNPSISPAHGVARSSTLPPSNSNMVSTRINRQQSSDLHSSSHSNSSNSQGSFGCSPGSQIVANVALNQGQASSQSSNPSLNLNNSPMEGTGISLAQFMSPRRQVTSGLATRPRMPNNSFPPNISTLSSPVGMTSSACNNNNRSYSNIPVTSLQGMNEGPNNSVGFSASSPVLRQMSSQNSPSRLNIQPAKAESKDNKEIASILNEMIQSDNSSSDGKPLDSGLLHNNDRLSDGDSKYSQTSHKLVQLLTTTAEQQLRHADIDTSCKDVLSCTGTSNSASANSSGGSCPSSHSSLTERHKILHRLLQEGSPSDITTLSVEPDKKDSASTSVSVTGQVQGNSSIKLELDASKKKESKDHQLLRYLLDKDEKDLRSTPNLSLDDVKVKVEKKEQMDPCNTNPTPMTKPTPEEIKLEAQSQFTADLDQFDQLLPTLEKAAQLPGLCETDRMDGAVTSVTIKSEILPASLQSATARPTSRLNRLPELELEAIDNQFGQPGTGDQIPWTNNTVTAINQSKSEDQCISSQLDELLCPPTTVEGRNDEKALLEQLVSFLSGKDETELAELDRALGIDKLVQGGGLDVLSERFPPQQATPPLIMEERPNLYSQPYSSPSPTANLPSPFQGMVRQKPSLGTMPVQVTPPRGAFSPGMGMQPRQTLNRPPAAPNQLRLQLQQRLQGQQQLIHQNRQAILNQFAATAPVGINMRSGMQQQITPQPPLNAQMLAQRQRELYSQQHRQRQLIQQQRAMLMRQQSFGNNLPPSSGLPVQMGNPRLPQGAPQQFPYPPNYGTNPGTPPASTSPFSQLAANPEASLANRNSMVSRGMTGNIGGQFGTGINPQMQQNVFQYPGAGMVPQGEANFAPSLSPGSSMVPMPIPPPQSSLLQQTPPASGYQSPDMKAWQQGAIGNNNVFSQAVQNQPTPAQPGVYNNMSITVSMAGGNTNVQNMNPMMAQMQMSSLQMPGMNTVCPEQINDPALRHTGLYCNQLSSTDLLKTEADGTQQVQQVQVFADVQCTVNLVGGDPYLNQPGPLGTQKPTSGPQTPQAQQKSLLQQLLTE
# [6] = VP16 transactivation inhibitors, counter-screen for SRC1 inhibitor project, cell-based, luminescence, high throughput (AID 588824); details: cell-based VP16 transactivation luciferase luminescence; at 3.6 µM; hits give high values
structure (smiles),measurement,setting,value
COc1ccc(NC(=O)/C(Cl)=C(/Cl)S(=O)(=O)Cc2ccccc2)cn1,inhibition,[1],-15.3%
same,inhibition,[2],8.74%
same,inhibition,[3],80.4% (active)
same,inhibition,[4],72.4% (active)
CC1=C(C(=O)OC2CCCCC2)C(c2ccc(C)o2)C2=C(CC(C)(C)CC2=O)N1 (stereo not drawn),inhibition,[5],-5.08%
same,inhibition,[6],4.47%
O=C(O)CCCCCN1C(=O)CSC1=S,inhibition,[1],-1.77%
same,inhibition,[2],2.06%
same,inhibition,[3],-0.37%
same,inhibition,[4],7.01%
CCn1c(=O)n(CC)c2cc(N3CCCC3)c(NC(=O)c3ccccc3OC)cc21,inhibition,[5],-13.7%
same,inhibition,[6],-7.42%
COc1ccc(Cc2nnc(N/N=C/c3ccc(O)cc3)[nH]c2=O)cc1OC,inhibition,[1],84.4% (active)
same,inhibition,[2],81% (active)
same,inhibition,[3],33.1%
same,inhibition,[4],50.5% (active)
O=C1NC2(CCN(Cc3ccccc3)CC2)Oc2ccccc21,inhibition,[5],-21.7%
same,inhibition,[6],-3.3%
Fc1ccc2[nH]c3c(NCc4ccccc4)ncnc3c2c1,inhibition,[5],2.59%
same,inhibition,[6],20.2%
COc1ccccc1NC(=O)NC1(C(=O)N2CCCCC2)CCCCC1,inhibition,[5],4.76%
same,inhibition,[6],10.3%
Cc1ccc2nc(NC(=O)CCCC(=O)O)sc2c1,inhibition,[5],45.4%
same,inhibition,[6],37.5% (active)
COc1ccc(-c2cc(C(=O)NCCCN3CCOCC3)c3ccccc3n2)cc1OC,inhibition,[5],-12.4%
same,inhibition,[6],-2.84%
COc1ccccc1/C=C\C(=O)NCC(=O)N/N=C/c1cccc(OC)c1O,inhibition,[5],26.9%
same,inhibition,[6],14.2%
